Assay outcomes (PubChem)
Compounds with a hit are over-represented: about 3.5% of the library has one in this group of screens.
BoNT-A LC inh2 = inhibitors of Botulinum neurotoxin A light chain protease; multiplex microsphere protease substrate cleavage, flow cytometry; inhibition, % at 10 µM; actives 0.17% (n = 360,000); note: plate controls were buffer without enzyme for full effect and enzyme alone for no effect
Anthrax LF prot = blocks Bacillus anthracis lethal factor protease; P15917; multiplex microsphere protease cleavage assay, LF; inhibition, % at 10 µM; actives 0.12% (n = 360,000); AID 588501; note: plate controls were buffer without enzyme for full effect and enzyme alone for no effect
BoNT F protease = BoNT F light chain protease inhibition; actives 0.22% (n = 360,000); Multiplex microsphere protease cleavage assay, flow cytometry; inhibition, % at 10 µM; in the data active = inhibition above about 35%, passing the limit was not always enough; inconclusive = no clear call, values can overlap the other calls; note: plate controls were buffer without enzyme for full effect and enzyme alone for no effect
Vc quorum ag = induces V. cholerae light production without autoinducers; AID 588436; activation, % at 18.7 µM; actives 0.16% (n = 350,000); V. cholerae BH1578 lux reporter, luminescence, 6 h; in the data active = activation mostly above about 9.7%, no sharp cut-off; inconclusive = no clear call, values can overlap the other calls; inactive = mostly below about 3.7%
Autofluor counter = compound fluorescence in toxin protease inhibitor counterscreen | compound autofluorescence counterscreen, microsphere flow cytometry; stronger effect = higher value | fluorescence intensity (test concentration not listed) | actives 3.1% (n = 360,000) | AID 624483; in the data active = fluorescence intensity above about 16000; inconclusive = no clear call, values can overlap the other calls
Numbers without * were called inactive; i = inactive; ? = inconclusive; / = not tested or not shown. Cut-off read from the data, not from the text of the source, unless noted: active = inhibition above about 30%; inconclusive = no clear call, values can overlap the other calls; inactive = below that.

SMILES | BoNT-A LC inh2 | Anthrax LF prot | BoNT F protease | Vc quorum ag | Autofluor counter
C[C@]12c3[nH]c4ccccc4c3CCN1C(=O)C(CC(=O)NCC13CC4CC(CC(C4)C1)C3)C[C@@H]2C(=O)N1CCCCC1 (stereo partly specified) | 0 | -13 | -6 | -2 | 2882
CN(CC(=O)Nc1ccc(F)c(F)c1F)C(=O)C1CCCC1 | 1 | 1 | -1 | i | 8986
O=C(O)CC1S/C(=N\N=C2CCCCCC2)N(c2ccccc2)C1=O (stereo unspecified) | 0 | -2 | 3 | 0 | 3664
O=C(CSc1n[nH]c(=O)[nH]c1=O)N/N=C/c1ccccc1 | 0 | 0 | 0 | -5 | 2425
O=C(NN1C(=O)/C(=C/c2cccs2)SC1=S)c1ccccc1 | 10 | 22 | 41* | 0 | 8439
COc1ccc(-[n+]2c(C)cc(/C=C3\Sc4ccccc4N3C)cc2C)cc1 | 68* | 20 | -40 | 5 | 4610
CCn1c(SCC(=O)Nc2cc(C)on2)nc2c1c(=O)n(C)c(=O)n2C | ? | -2 | -3 | -1 | 24541*
Cc1c(C(=O)Nc2ccccc2C(=O)N2CCOCC2)cccc1[N+](=O)[O-] | -1 | -5 | -7 | 0 | 10698
Cc1cc(C)n2nc(C)c(Br)c2n1 | 0 | 1 | -6 | 2 | 2275
COc1ccc([C@@H]2CC=C(C(=O)O)[C@H](c3ccccc3F)N2S(=O)(=O)c2ccccc2C)cc1 | 0 | 0 | 2 | 0 | 3687
COc1ccccc1Cn1c(=S)[nH]c2cc(C(=O)N3CCCC(C)C3)ccc2c1=O (stereo unspecified) | 0 | -4 | -3 | i | 4176
Fc1ccc(CN2CCCCCCC2)cc1F | -2 | -4 | -3 | i | 16629*
O=S(=O)(c1ccc(Br)s1)n1cccn1 | ? | -1 | 1 | 0 | 20761*
CCOC(=O)CC(=O)CSc1nc2ccccc2c(=O)n1-c1ccc(C(=O)NCCOC)cc1 | -1 | -2 | -1 | i | 16847*
CC1(C)CC(=O)CC(C)(C)N1OC(=O)c1ccncc1 | ? | -13 | -1 | i | 23714*
O=S(=O)(c1ccc2ccccc2c1)N(CC(O)COCc1ccco1)c1ccccc1 (stereo unspecified) | -1 | -6 | -2 | 0 | 23464*
Cc1sc(NC(=O)c2ccco2)c(C(c2ccncc2)N2CCOCC2)c1C (stereo unspecified) | 3 | -2 | 2 | 0 | 18732*
COC(=O)c1ccc(C(=O)OC)c(NC(=O)c2cnc3n(c2=O)CCS3)c1 | ? | -1 | 3 | 2 | 16274*
CCOC(=O)c1c(C)c(C(=O)Nc2ccc3c(c2)OCCO3)c(C)n1C | ? | 1 | -12 | i | 23007*
O=S(=O)(c1ccc(F)cc1)N1CCN(c2ccccn2)CC1 | -2 | 4 | -6 | -1 | 4180
O=C(O)c1cccc(-n2c(-c3cnccn3)n[nH]c2=S)c1 | -1 | 0 | -13 | 0 | 3691
COc1ccc(C(=O)N2CCN(c3ccc(NC(=O)Cc4ccccc4)cc3)CC2)cc1 | -1 | -4 | -5 | 0 | 5722
CC(C)(O)P(C)(=O)c1ccccc1 (stereo unspecified) | 0 | -9 | -10 | i | 3274
COc1ccc(Cl)cc1C(=O)O/N=C(\N)c1ccccn1 | -2 | 33* | ? | i | 3904
Cc1ccc(Cl)cc1NC(=O)c1cccc(OC(F)F)c1 | 8 | -4 | 5 | -3 | 20132*
SMILES | BoNT-A LC inh2 | Anthrax LF prot | BoNT F protease | Vc quorum ag | Autofluor counter
O=C(CCCN1C(=O)c2ccccc2C1=O)NCc1ccc(F)cc1 | -8 | -3 | ? | i | 3795
CCOc1ccc(NC(=S)N2CCN(S(C)(=O)=O)CC2)cc1 | -1 | -3 | 1 | 0 | 6073
O=C(N/N=C/c1ccco1)/C(=C/c1cccc([N+](=O)[O-])c1)NC(=O)c1ccccc1 | 0 | -1 | 2 | i | 22258*
COCCCNC(=O)CS(=O)(=O)Cc1nc(-c2cccc(OC)c2)oc1C | -3 | 1 | -4 | -11 | 20516*
CC(C)OC(=O)C1C2C=CC3(CN(CC4CCCO4)C(=O)C13)O2 (stereo unspecified) | 0 | -3 | 3 | 21* | 3714
Cc1n[nH]c(C)c1C(=O)CC1(O)C(=O)N(CCc2ccccc2)c2ccc(Br)cc21 (stereo unspecified) | 0 | 0 | 5 | 0 | 11230
O=c1ccc2c([nH]1)CCCCCCCCCC2 | -7 | 29 | ? | i | 4001
CS(=O)(=O)Nc1ccc(C(=O)Nc2ccc3c(c2)OCCO3)cc1 | 1 | 1 | 2 | 0 | 20301*
COc1ccc(C)cc1S(=O)(=O)n1cnc2ccccc21 | 1 | 19 | -18 | -1 | 3968
CCOC(=O)c1cnn(CCOC(=O)c2ccc(F)cc2)c1NC(=O)c1ccc(F)cc1 | -1 | -4 | -11 | i | 6909
O=C(Nc1sc2c(c1C(=O)NCc1cccnc1)CCCC2)c1ccco1 | 0 | 0 | 0 | i | 22004*
O=c1[nH]c(SCC2CCCCO2)nc2ccccc12 (stereo unspecified) | ? | 0 | 0 | i | 21391*
CN(CC(=O)Nc1cccc(F)c1)C(=O)CCc1nc2cc(S(=O)(=O)N3CCOCC3)ccc2n1C | 1 | 0 | ? | 0 | 4226
COc1ccc(N2CCN(C(=O)CN=C3NS(=O)(=O)C(c4ccc(C)cc4)=C3C)CC2)cc1 | -3 | 0 | -1 | 0 | 17288*
O=C(NCC(c1ccco1)N1CCCCC1)c1ccc(S(=O)(=O)Nc2ccccc2)cc1 (stereo unspecified) | 1 | 0 | 3 | i | ?
Cc1ccc(C(=O)NC(=S)/C=C2\N(C)c3ccccc3C2(C)C)cc1 | 42* | 19 | -7 | 0 | 3476
CCC1Oc2ccc(C)cc2N(CC(=O)NCCC2=CCCCC2)C1=O (stereo unspecified) | ? | 1 | 7 | -1 | 18757*
Cc1cccc(C)c1-n1c(C)cc(/C=N/NC(=O)c2ccncc2)c1C | 2 | -2 | 2 | 0 | 22105*
O=C(CSc1ncn(-c2ccccc2)n1)Nc1ccc(Br)cn1 | 1 | -1 | -1 | i | 21921*
CCc1ccc(N(C(=O)Cc2cccs2)C(C(=O)NC2CCCCC2)c2cn(C)nc2C)cc1 (stereo unspecified) | ? | -1 | -2 | -4 | 23253*
Cc1ccccc1Cn1nnc2c1C(=O)c1ccccc1C2=O | 0 | 1 | -5 | 0 | ?
O=C(c1ccc(Cn2cc([N+](=O)[O-])cn2)o1)N1N=C(C(F)F)CC1(O)C(F)F (stereo unspecified) | 4 | 0 | 4 | i | 22404*
O=C(C1CC(c2ccc(F)cc2)=NO1)N1CCN(c2ccccc2)CC1 (stereo unspecified) | -1 | -2 | -8 | 0 | 4612
O=C(CCn1c(=S)oc2ccccc21)Nc1cc([N+](=O)[O-])ccc1F | -4 | -13 | 15 | -1 | 3192
O=C(OC1CCN(c2ncc(C(F)(F)F)cc2Cl)CC1)c1cccc(C(F)(F)F)c1 | 0 | -10 | 1 | 0 | 6345
SMILES | BoNT-A LC inh2 | Anthrax LF prot | BoNT F protease | Vc quorum ag | Autofluor counter
O=C1C(Br)=Cc2cccc3cccc1c23 | 59* | 30* | 12 | i | 2984
Cc1nc2nc(CCc3ccccc3)nn2c(C)c1Cl | 2 | 1 | 15 | -3 | 9302
Cc1cc(C)nc(N2CCCC(C(=O)Nc3ccc4c(c3)OCO4)C2)n1 (stereo unspecified) | -2 | -1 | -3 | 0 | 20510*
CCOC(=O)c1c(-n2c(C)cc(/C=C3\C(=O)NC(=O)N(C)C3=O)c2C)sc2c1CCCC2 | -1 | 4 | -30 | -2 | 3581
CCOC(=O)N1CCC(NC(=O)CCc2c(C)nc3c(c(C)nn3-c3ccccc3)c2C)CC1 | -2 | -14 | -6 | 0 | 4198
Cc1occc1C(=O)N1CCCC(N2CCN(c3ccccc3F)CC2)C1 (stereo unspecified) | 2 | -1 | 3 | -2 | 5745
